Measured values as given in article PMC13494018.

B1: d8r1_design_ppi_371_dldesign_0_cycle0_af2pred (protein)
chain: SAEKAALLAQGKAYFATAKAAAAAAIKLKEAGGSEKTVQALIEQAKAAGEKATALFEAYDPELGKKVKEEVDALLAAAKA
B2: d8r1_design_ppi_502_dldesign_0_cycle1_af2pred (protein)
chain: SLEELVAKAEKYLKEAAKLSPASLAPSVANALAGITEAAKVSPKAAYNLAKSFLDYVKKNGTAEAAKEAEKALEELEKAAK
B3: d8r1_design_ppi_423_dldesign_0_cycle0_af2pred (protein)
chain: SEFDKNMELLKEAGAAISELTARARAEADAAAAEGPDAVRAVAAERIEEARRITEELGEKSSLKESFRGMAERTARTIEAYAAAVIA
B4: d8r1_design_ppi_149_dldesign_0_cycle0_af2pred (protein)
chain: DEAAEIFAKALDEMDKKVKEAKEEVKKALEEGEKKDPEEAKKKAKEIIEKAIKELKEIAEKAAKKVPKLGPAAKATAEATAKVLK
B5: d8r1_design_ppi_1316_dldesign_0_cycle1_af2pred (protein)
chain: SAVAKAAAAAAAAAKKALASHPAIGAAVARSIELGKLEEAAAFATAAAKALIGEEAGEALGKELDKLVAAAKAAA
B6: d8r1_design_ppi_1493_dldesign_0_cycle0_af2pred (protein)
chain: EEEKKKLREEAIKLAKKAAEIAKKSENAKEVIEEIEKAIKYLEEGDYEKAAKELAKAGRLADPEARGYINRALLKVGEAK
B7: d8r1_design_ppi_1379_dldesign_0_cycle1_af2pred (protein)
chain: SAAAGAAVAAAGIAAMRAGAAADGLAGARAAAREAARAAMALFRKDPDAGAAALAALDAAWAAISAALAA
B8: d8r1_design_ppi_655_dldesign_0_cycle1_af2pred (protein)
chain: DDNKAAANAAKTGGNSSNERAKKLLAAGIASGDKALIAQAATLFANAATLYAFANAKTGPEYQANVDAAKANQAAANAALA
B9: d8r1_design_ppi_479_dldesign_0_cycle1_af2pred (protein)
chain: AELAKEAKELAEKGIADPSKAPEAAREIAELFAEAVKKGDNEAAAEAHAELSRIYAANPEAGREGHILAAQLMSKYAVES
B10: d8r1_design_ppi_36_dldesign_0_cycle0_af2pred (protein)
chain: REEVRAKLEAAAAALREVDPVAGEGFRRLAELAFSGEVNGAWAALASLLEHYLPAAEAHDPELGAIVAEAREAALEEWERIQAE
B11: d8r1_design_ppi_429_dldesign_0_cycle0_af2pred (protein)
chain: AAAARAAAAAEGAIAAAKLAGESGNLEALKAFVEAAHAAAAKADPATAAALKAKADATLEAAKKAFKEKEEA
B12: d8r1_design_ppi_414_dldesign_0_cycle0_af2pred (protein)
chain: MEEELKKIKELGKKAAKLAEEEGEEGFKKAIAELEKAAAEAAKGEKAKELQKLVGQGIIDVGKAAYKKEEKKEEELAK
B13: d8r1_design_ppi_991_dldesign_0_cycle0_af2pred (protein)
chain: AAAALTAAVAASIKGLAELARKAIDDKSVVKAAANAAKSAAALDKALGKEMSKKLEEAAKKSPEEAVKTIEEVAAKVAAAAAA
B14: d8r1_design_ppi_1325_dldesign_0_cycle0_af2pred (protein)
chain: SSGKEKAAEYRAKADALAAQESPETQAQLRALAERVLKAAEEGVEALAKAAAEAAAFGAATSPTAQAAAREAIAAGVAL
B15: d8r1_design_ppi_1220_dldesign_0_cycle1_af2pred (protein)
chain: AEERAEELAKEAFKLLSEAAKAAATATTEEQVKKGEELAEKAKKLAEELLKEDPSKKGLSEGIKRAAEKVKKAAEEKKKEL
B16: d8r1_design_ppi_156_dldesign_0_cycle0_af2pred (protein)
chain: MEEEREREEERRREARRMAQALENAAEAVAARAAAASPAEQPALARAAESLAAAAKVLQKEDPELGAAVEKRAEAILAEIRAR
B17: d8r1_design_ppi_93_dldesign_0_cycle1_af2pred (protein)
chain: ENKSIAQGLLKAMKAAYEQAKKSGKAAQLKATAEAAKAAAKKAKELGDEETAKELEKLAKEAKELAEKAAAAAA
B18: d8r1_design_ppi_1471_dldesign_0_cycle0_af2pred (protein)
chain: MDDSFGKNVIIDAEREIKRFEEAAKKAEEEDKEVAKEIKKIAEEIKKEAEKIKKGEGKLEHSKKALEAMSKGARLVAEFKAK
B19: d8r1_design_ppi_640_dldesign_0_cycle0_af2pred (protein)
chain: SEEEEKKAEYLKKAGAAASRAGKVAAANAGNPEIQALAKKAAKALNEAFASNVEEAKKKAEEVEKLAAEAEALAA
B20: d8r1_design_ppi_699_dldesign_0_cycle0_af2pred (protein)
chain: AAVAAAAAAGKAAIEKIEKAAKEAEKINKESGKALKSLAEQAKKLLAEGIANPATRDAKLAGVNNIAAGAETLAKALKEEKA
B21: d8r1_design_ppi_1319_dldesign_0_cycle1_af2pred (protein)
chain: AAAEELKTLAAESIGLIDQAEKALKAGTDELNYLKLVAASARKLGPEIAKLVTAALKAAKAGDKETALKYLKEARKLAEKIAA
B22: d8r1_design_ppi_246_dldesign_0_cycle1_af2pred (protein)
chain: ADPEAAARARAAAAVAGATELLKANPANTPAFAAANAEALADSPAAPEAKAAMAKIAAEAEKAAAARKAAEEAAK
B23: d8r1_design_ppi_955_dldesign_0_cycle0_af2pred (protein)
chain: LYAELAARVRAIMAAAGMSPREADTVAAFALAAAADPELEEAMREKMRKAAGPEFEPAVEEAIALAREAAAAL
B24: d8r1_design_ppi_1206_dldesign_0_cycle1_af2pred (protein)
chain: SPAAQWAALDADLKQARELAKKAKEVGNEEEAKKVEAALKKAEAAAAAARADPSLYHEARRAVGEAQVEALKVISKG
B25: d8r1_design_ppi_302_dldesign_0_cycle1_af2pred (protein)
chain: DEEEGKKSALKAAETARRLAEEAAKQAKEKAADPALAKKYVAKAKAYAKAAEDIAKGFPDNAEIKAAAKEAKKAAQQAKEALKA
B26: d8r1_design_ppi_1305_dldesign_0_cycle0_af2pred (protein)
chain: ARAEELAEALLAKAKELSKLPMGEAAKAAAAEARALAEQDPETALAAAELAYKRASEDPSVSSKVRALLGAALGAATQQLAAQKAAA
B27: d8r1_design_ppi_636_dldesign_0_cycle0_af2pred (protein)
chain: DYMDALAAMLKAAAEARALAAAGGDAAAIEAALAKAKELGEEAGKLKGESAKGFAEKVIANVEATIAAAKAARAA
B28: d8r1_design_ppi_1444_dldesign_0_cycle0_af2pred (protein)
chain: MEELLARIEEALKRAKEVLKEAKKYSPGAEAIAKAALEAAERALALARAGPERAAEAERELRAAENAIAAAEKLLEA
B29: d8r1_design_ppi_480_dldesign_0_cycle1_af2pred (protein)
chain: SAAAATEAKAKAWAAEIIAAAKADPAAAAALATEVVATASEEEIRTLLNILAQQAFKSPDGLTALTAVSAAVAARYA
B30: d8r1_design_ppi_41_dldesign_0_cycle1_af2pred (protein)
chain: RGEEILKKAKEAATRALQLASKDPSLLPLALKALALASEAGYAIAHEGVEKGEELAEKAEKLTEEIEKLAE
B31: d8r1_design_ppi_988_dldesign_0_cycle1_af2pred (protein)
chain: SEAAMAAAIAAAHAAAQAVVAADPAAAPFARALMSYAMLAVSDPAAGLAGLAAVAEAAAAAGAAAMAAVAAATRAALAAAHA
B32: d8r1_design_ppi_353_dldesign_0_cycle1_af2pred (protein)
chain: TAAAKAAADAALANLQAFLDVVVAADPQNIARVEKAAQIAISGGKVLAAQHPEVADYAAGAATAAAQAAVDRAKALAAA
B33: d8r1_design_ppi_863_dldesign_0_cycle0_af2pred (protein)
chain: SRAERLIEEAERLAKEAKEAAKRVADSPVAPRAKALADATEAFAKGLKAAAAAGGSMEDQEALLRAARNTAEAAKILAEEAEAARAA
B34: d8r1_design_ppi_306_dldesign_0_cycle0_af2pred (protein)
chain: DAARRAKAEALLKQAKEDFKKFAEQAKKEGPSVLKALKNINESVAEHLKKLDPELGEELKKYGEELIKKAEE
B35: d8r1_design_ppi_679_dldesign_0_cycle0_af2pred (protein)
chain: AAAAARAAIVDETIARIRAELASRPSLAAFAESVLRRGLALGNEAEAARNVAAMLEAAGATAAAAVAREAAARIEAL
B36: d8r1_design_ppi_1240_dldesign_0_cycle1_af2pred (protein)
chain: DDATLKQAAALIAEGQAAAAQATTDPAYAAKAKEAYKKAGEVYPESSEFFNIAGEKTAQAALDKYKAAQAAAAAAAA
B37: d8r1_design_ppi_569_dldesign_0_cycle0_af2pred (protein)
chain: EPSPRVQALLHVGRAAATLIAASGTEAGRAAAAELARLAFEAAASSPEEGQKLLEEALARADEVAAGLPADAAAAVRAHLEAALAAMK
B38: d8r1_design_ppi_429_dldesign_0_cycle1_af2pred (protein)
chain: AAAALAAAAAEGAIELAEYQVEIGNLEAARAFVEGALRAAARADPATAAELRARARAVLEEAERRHKERLEA

These binders were tested against PDL1, Q9NZQ7.
Sequence of PDL1, Q9NZQ7 (Q9NZQ7 whole entry): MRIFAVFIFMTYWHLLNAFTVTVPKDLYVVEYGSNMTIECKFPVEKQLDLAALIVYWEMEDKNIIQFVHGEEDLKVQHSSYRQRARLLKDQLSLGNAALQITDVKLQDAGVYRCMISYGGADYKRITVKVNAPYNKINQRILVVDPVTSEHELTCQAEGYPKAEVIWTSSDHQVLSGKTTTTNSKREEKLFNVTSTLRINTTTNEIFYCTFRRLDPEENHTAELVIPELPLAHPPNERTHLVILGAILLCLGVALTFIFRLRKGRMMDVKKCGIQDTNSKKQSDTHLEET

Binding in a display sort, inactive:
B1 not found
B2 not found
B3 not found
B4 not found
B5 not found
B6 not found
B7 not found
B8 not found
B9 not found
B10 not found
B11 not found
B12 not found
B13 not found
B14 not found
B15 not found
B16 not found
B17 not found
B18 not found
B19 not found
B20 not found
B21 not found
B22 not found
B23 not found
B24 not found
B25 not found
B26 not found
B27 not found
B28 not found
B29 not found
B30 not found
B31 not found
B32 not found
B33 not found
B34 not found
B35 not found
B36 not found
B37 not found
B38 not found
